Measurements reported in PubChem BioAssay (NCI).
Compounds without any hit were thinned out: in the full panel of roughly 83,000, 20% have a hit.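 Single-concentration screen, 48 h exposure, 96-well plates. Endpoint: percent growth. Below 10 = active.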 Activity calls are given as the source filed them.

Experiments:
Experiment in all cases: NCI-60 one-dose screen, 48 h (100 = growth as untreated, 0 = no growth, -100 = all killed)
Details in all cases: 10 µM unless noted
NCI-H23 lung = system: NCI-H23 lung
NCI-H226 lung = system: NCI-H226 lung
NCI-H322M lung = system: NCI-H322M lung
HOP-62 NSCLC = system: HOP-62 NSCLC
NCI-H460 lung = system: NCI-H460 lung
HOP-92 NSCLC = system: HOP-92 NSCLC
NCI-H522 lung = system: NCI-H522 lung
A549/ATCC NSCLC = system: A549/ATCC NSCLC
786-0 renal = system: 786-0 renal
COLO 205 colon = system: COLO 205 colon
DU-145 prostate = system: DU-145 prostate
K-562 leukemia = system: K-562 leukemia
MALME-3M melanoma = system: MALME-3M melanoma
MDA-MB-231 breast = system: MDA-MB-231 breast
RXF 393 renal = system: RXF 393 renal
SF-268 CNS = system: SF-268 CNS
SF-295 CNS = system: SF-295 CNS
SF-539 CNS = system: SF-539 CNS
UACC-257 melanoma = system: UACC-257 melanoma
M14 melanoma = system: M14 melanoma

Measured: growth

Cc1ccc(C2C3CC4CCCCC4N3[C@@]3(C(=O)Nc4cc(Cl)ccc43)C2C(=O)c2nc3ccccc3[nH]2)cc1 (stereo not given in full)
inactive: NCI-H23 lung 57.8% | NCI-H226 lung 62.7% | NCI-H322M lung 63.3% | HOP-62 NSCLC 66.5% | NCI-H460 lung 15.9% | HOP-92 NSCLC 44.1% | NCI-H522 lung 54% | A549/ATCC NSCLC 31.1% | 786-0 renal 35.2% | COLO 205 colon 30.6% | DU-145 prostate 64.3% | K-562 leukemia 26.2% | MALME-3M melanoma 33.9% | MDA-MB-231 breast 30.6% | RXF 393 renal 15.5% | SF-268 CNS 38.3% | SF-295 CNS 27.9% | SF-539 CNS 50.3% | UACC-257 melanoma 35.1% | M14 melanoma 27.9%

CSc1nc(O)c(-c2ccccc2)c(=O)[nH]1
inactive: NCI-H23 lung 103% | NCI-H226 lung 99.1% | NCI-H322M lung 101% | HOP-62 NSCLC 105% | NCI-H460 lung 104% | HOP-92 NSCLC 101% | NCI-H522 lung 94.2% | A549/ATCC NSCLC 100% | 786-0 renal 101% | COLO 205 colon 103% | DU-145 prostate 107% | K-562 leukemia 98% | MALME-3M melanoma 101% | MDA-MB-231 breast 98.5% | RXF 393 renal 116% | SF-268 CNS 103% | SF-295 CNS 101% | SF-539 CNS 100% | UACC-257 melanoma 101% | M14 melanoma 101%

CC(=O)c1cc2c(N)c(C(=O)Nc3cncc4ccccc34)sc2nc1C
inactive: NCI-H23 lung 101% | NCI-H226 lung 105% | NCI-H322M lung 113% | HOP-62 NSCLC 93.5% | NCI-H460 lung 110% | HOP-92 NSCLC 98.6% | NCI-H522 lung 92.1% | A549/ATCC NSCLC 106% | 786-0 renal 98.4% | COLO 205 colon 121% | DU-145 prostate 115% | K-562 leukemia 81.7% | MALME-3M melanoma 112% | MDA-MB-231 breast 86.2% | RXF 393 renal 100% | SF-268 CNS 105% | SF-295 CNS 97.2% | SF-539 CNS 98.3% | UACC-257 melanoma 104% | M14 melanoma 94%

N#Cc1cc(-c2nc3ccccc3s2)c(=O)n(NS(=O)(=O)c2ccc(Cl)cc2)c1N
inactive: NCI-H23 lung 94.9% | NCI-H226 lung 80.8% | NCI-H322M lung 102% | HOP-62 NSCLC 89.6% | NCI-H460 lung 105% | HOP-92 NSCLC 98.6% | NCI-H522 lung 96.3% | A549/ATCC NSCLC 117% | 786-0 renal 105% | COLO 205 colon 122% | DU-145 prostate 110% | K-562 leukemia 96.7% | MALME-3M melanoma 105% | MDA-MB-231 breast 87.2% | RXF 393 renal 109% | SF-268 CNS 97.8% | SF-295 CNS 110% | SF-539 CNS 93.9% | UACC-257 melanoma 111% | M14 melanoma 97.5%

COC(=O)C(c1ccccc1)C(CC(=O)c1ccccc1)c1ccccc1 (stereo not given)
inactive: NCI-H23 lung 78.3% | NCI-H226 lung 75.1% | NCI-H322M lung 75.6% | HOP-62 NSCLC 91.4% | NCI-H460 lung 109% | HOP-92 NSCLC 62.6% | NCI-H522 lung 61.9% | A549/ATCC NSCLC 95.4% | 786-0 renal 106% | COLO 205 colon 105% | DU-145 prostate 95.8% | K-562 leukemia 73.1% | MALME-3M melanoma 69.7% | MDA-MB-231 breast 98.1% | RXF 393 renal 80.9% | SF-268 CNS 83.8% | SF-295 CNS 79.9% | SF-539 CNS 98.6% | UACC-257 melanoma 101% | M14 melanoma 103%

O=C(Nc1cccc(C2=NCCN2)c1)c1ccc(OCCCOc2ccc(C(=O)Nc3cccc(C4=NCCN4)c3)cc2)cc1
inactive: NCI-H226 lung 52.8% | HOP-62 NSCLC 57.4% | HOP-92 NSCLC 18.8% | 786-0 renal 58.1% | K-562 leukemia 27.2% | SF-268 CNS 25.9% | SF-295 CNS 52.1% | M14 melanoma 30.4%
active: NCI-H23 lung 1.27% | NCI-H322M lung -0.261% | NCI-H460 lung 6.54% | NCI-H522 lung -18.6% | A549/ATCC NSCLC -55.3% | COLO 205 colon -18.7% | DU-145 prostate 9.35% | MALME-3M melanoma -82% | MDA-MB-231 breast -10.5% | RXF 393 renal -19.9% | SF-539 CNS -43.7% | UACC-257 melanoma -11%

N#C/C(=C\c1ccc(Br)cc1)n1nnc2cccc(F)c21
inactive: NCI-H23 lung 23.8% | NCI-H226 lung 41.9% | NCI-H322M lung 32.3% | HOP-62 NSCLC 40% | NCI-H522 lung 18.4% | A549/ATCC NSCLC 20.9% | 786-0 renal 11.2% | K-562 leukemia 12.7% | MALME-3M melanoma 37.7% | SF-268 CNS 24.4% | SF-295 CNS 55.4% | UACC-257 melanoma 37.3% | M14 melanoma 10.9%
active: NCI-H460 lung -47% | HOP-92 NSCLC -23.7% | COLO 205 colon -12.5% | DU-145 prostate 0.426% | MDA-MB-231 breast -1.07% | RXF 393 renal -23.6% | SF-539 CNS 1.06%

COc1ccc(-n2cc(-c3cc(OC)c(OC)c(OC)c3)n(C(C)=O)c2=O)cc1
inactive: NCI-H23 lung 95% | NCI-H226 lung 94.6% | NCI-H322M lung 78.8% | HOP-62 NSCLC 126% | NCI-H460 lung 109% | HOP-92 NSCLC 85.7% | NCI-H522 lung 77.4% | A549/ATCC NSCLC 99.8% | 786-0 renal 64.5% | COLO 205 colon 91.5% | DU-145 prostate 109% | K-562 leukemia 92.9% | MALME-3M melanoma 79.4% | MDA-MB-231 breast 86.4% | RXF 393 renal 111% | SF-268 CNS 94.7% | SF-295 CNS 82.1% | SF-539 CNS 90.2% | UACC-257 melanoma 90.3% | M14 melanoma 111%
